From PubChem BioAssay
TDP-43 yeast inh – qHTS of TDP-43 Inhibitors; Potency, µM (highest dose often 46.1 µM), for the others: at the top dose growth rescue (activation), hits mostly activators; TDP-43 expressing yeast growth rescue, BacTiter-Glo, 24 h; 410,000 tested, 1.8% active; note: % of control where 0% means no effect; nearly all actives have a fitted effect of over 50% in size
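Yeast cells expressing TDP-43 under galactose induction are exposed to compounds for 24 hr at 30 deg C. BacTiter-Glo luminescence measures growth, so protective compounds score as activators.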
Abeta rescue – qHTS for compounds that reverse cellular toxicity of Amyloid beta (A-beta) peptide in yeast: Primary Screen; Potency, µM (top dose mostly 46.1 µM), hits mostly activators; yeast expressing A-beta42, growth rescue, OD600, 48 h; response scale: 0% DMSO, 100% iron-clioquinol control; 410,000 tested, 0.063% active; note: nearly all actives have a fitted effect of over 55% in size
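Growth rescue measured by 600 nm absorbance after 48 h yeast culture at 30 C with compound. Values normalized between DMSO and an equimolar ferric chloride plus clioquinol control.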
aSyn yeast inh – qHTS of alpha-syn Inhibitors; Yeast expressing alpha-synuclein, growth rescue, BacTiter-Glo, 24 h; Potency, µM (top dose mostly 46.1 µM), without a hit: at the top dose growth rescue (activation), actives largely listed as activators; 370,000 tested, 0.14% active; AID 652106, 2013; note: % of control where 0% means no effect; nearly all actives have a fitted effect of over 65% in size
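Rescue of yeast growth: cells expressing toxic alpha-synuclein, induced in galactose at OD600 0.02, incubated with compound 24 h at 30 C. ATP luminescence quantified growth; inhibitors of toxicity appear as activators.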
FUS yeast rescue – qHTS for Suppressors of FUS Proteinopathy: Primary screen using FUS-linked yeast assay. AID 1347120, 2019. S. cerevisiae FUS-expressing, growth rescue, OD600, 24 h. 390,000 tested, 0.24% active. Potency, µM (doses to about 76.6 µM), actives largely listed as activators;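 note: plate controls were DMSO vehicle for no effect and reference control for full effect; nearly all actives have a fitted effect of over 55% in size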
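Absorbance at 600 nm, taken 24hr after compound addition, measured rescue of FUS-yeast growth at 30C. Induction used 2% galactose with seeding at OD 0.005. Controls: CP55940 from 92uM final, DMSO only.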
BCR signal inh – qHTS Assay to Find Inhibitors of Chronic Active B-Cell Receptor Signaling | Potency, µM (doses to about 46.1 µM), inactives show top-dose activity change, negative = inhibition, actives largely listed as inhibitors | ABC-DLBCL IkBa-CBG/CBR reporter, luminescence ratio, 4 h | AID 493014, 2011 | 340,000 tested, 0.05% active; active = well fitted inhibition curve with a large enough effect in the signal ratio, with a control signal flat, not every such curve was filed as active; inconclusive = small, poorly fitted or top-dose-only effect, or effect the other way, or a change in a side signal; the % refers to the signal ratio;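 note: plate controls were basal doxycycline-induced cells for no effect and cells given 10 µM MG132 for full effect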
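Doxycycline induced both beetle luciferases in TMD8 lymphoma cells; IKK-driven degradation limits the IkappaBalpha-fused green signal, while red luminescence normalises for cell number and nonspecific effects. Compounds tested up to 46 uM, 4 hrs.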
uPA generation – qHTS for Inhibitors of Cell Surface uPA Generation; 330,000 tested, 0.31% active; AID 540303, 2011; Potency, µM (doses to about 38.3 µM), without a hit: at the highest dose activity change, negative = inhibition, hits mostly inhibitors; cell surface uPA generation assay, qHTS; active = well fitted inhibition curve with a large enough effect; inconclusive = small, poorly fitted or top-dose-only effect; inactive = no such curve, though single readings can be large or run the other way; tested in mouse RAW 264.7 cells; note: % is set by controls: 0 for no effect and ±100 for the full control effect; nearly all actives have a fitted effect of over 55% in size
* hit, by the source's call; i = inactive; ? = inconclusive; . = no result given; [ ] = dose if it differs, or a comment. Only some compounds are listed: those with a hit (about 2.3% of all), similar ones and a draw of the others. Unless noted, calls come from the whole dose curve; as a rule, active = well fitted curve in the direction sought with a large enough effect; inconclusive = small, poorly fitted or top-dose-only effect, or another doubt; inactive = no such curve, though single readings can be large; an effect the other way counts as inactive or inconclusive. Potency is the fitted concentration of half-maximal effect.

SMILES | TDP-43 yeast inh | Abeta rescue | aSyn yeast inh | FUS yeast rescue | BCR signal inh | uPA generation
Cc1cccc2sc(N3CCN(C(=O)CS(=O)(=O)c4ccc(F)cc4)CC3)nc12 | 13µM* | i | . | i | 4% | .
COc1ccc(CNC(=O)c2cccc3c(-c4cccnc4)coc23)cc1OC | 23% | i | 15% | i | . | .
CCCCc1ccc(NC(=S)NCC2CCCO2)cc1 (stereo unspecified) | -3%[0.397 µM] | 13µM* | -12% | i | -2% | 5%
Fc1cc(F)cc(-c2oncc2-c2nnnn2-c2ccccc2)c1 | 25% | i | 1% | i | 4% | -2%
COc1ccc2c(c1)CCc1sc(NC(=O)c3ccco3)nc1-2 | 20µM* | i | -7% | i | ? | 4%
COc1ccc2c(c1)CCC/C2=N/OC(=O)c1ccccc1OC | 16µM* | i | -10% | i | -12% | -7%
Cn1nnnc1Sc1ncnc2scc(-c3ccc(C#N)cc3)c12 | . | i | . | i | ? | ?
Cn1c(=NC(=O)CS(=O)(=O)c2ccc(F)cc2)sc2ccccc21 | -16% | i | -11% | i | 5% | -1%
C=CCn1c(SCC(=O)Nc2ccc(C(=O)O)cc2)nc2scc(-c3ccccc3)c2c1=O | -24% | i | -73% | . | 7% | -5%
COCC1CCN(C(=O)C2CCC(=O)N(Cc3cccc(F)c3)C2)CC1 (stereo unspecified) | -7% | i | -1% | . | 2% | -2%
Clc1cccc(-c2nc3ccc(Cl)cn3c2Cc2ccccc2)c1 | 16µM* | i | 19% | i | . | .
COc1cc2c(cc1NC(=O)CSc1nnc(-c3cnccn3)n1-c1ccc(C)cc1)oc1ccccc12 | . | . | . | 18µM* | . | .
CC(=O)NCCc1nc2cc(NC(=O)c3ccccc3C)ccc2n1C | 3% | i | 1% | i | ? | 5%
O=c1onc(-c2ccccc2)n1Cc1ccc([N+](=O)[O-])cc1 | 8.9µM* | i | 0% | i | . | .
Cc1cccc(N2CCN(c3c4c(nc5nncn35)CCC4)CC2)c1C | ? | i | . | i | . | .
COc1ccc(-c2noc(CN(C)Cc3ccccc3)n2)cc1 | 28% | i | 0% | i | ? | 15%
C#CCSc1nncn1C(=O)/C=C/c1ccccc1 | -16% | i | 13µM* | i | -7% | -5%
CC(C)OC(=O)C(C(=O)C(F)(F)F)c1cc(NS(=O)(=O)c2ccc3ccccc3c2)c2ccccc2c1O (stereo unspecified) | -64% | i | -34% | 10µM* | ? | -5%
CN(N=O)c1ccc(CC2CCc3ccccc32)cc1 (stereo unspecified) | 0% | i | 2% | . | . | 2%
COc1ccc(C(C#N)=Cc2ccc(NC(C)=O)cc2)cc1 | -3% | i | 4% | i | . | -1%
O=C(O)CCC(=O)c1ccc(C2CCCCCC2)cc1 | 18µM* | i | -15% | i | . | .
C/C=C\C=C\C(=O)Nc1cccc(C2=NOC3(C2)C[C@@H](C(N)=O)N(C(=O)C(c2ccccc2)c2ccccc2)C3)c1 (stereo partly specified) | 8% | i | 4% | 32µM* | ? | -12%
O=C(COC(=O)CNC(=O)c1ccc(Cl)cc1)Nc1ccc2c(c1)OCCO2 | -6% | i | 9% | . | 0% | 8%
O=S1(=O)CCO[C@H]2Cc3ccccc3[C@H]2N1Cc1ccc(F)cc1 | -2% | i | -2% | i | 0% | 4%
COc1ccc(NC(=O)c2cc3ccccc3o2)cc1 | -2% | i | -8% | i | ? | -9%
SMILES | TDP-43 yeast inh | Abeta rescue | aSyn yeast inh | FUS yeast rescue | BCR signal inh | uPA generation
N#CCCN1CCN(C(=S)c2ccc(-c3ccc(Cl)cc3)o2)CC1 | 13µM* | i | 7% | i | ? | 0%
O=C(NC1CCCC1)c1cc(-c2ccccc2)nc2ccccc12 | 0% | i | -3% | i | 0% | 6%
CN(Cc1ccccc1)C(=O)[C@@H]1CCCN1C(=O)[C@@H]1CCCN1C(=O)c1cccc2ccccc12 | 10% | i | -17% | i | . | .
COc1ccc2c(c1OC)C(=O)N1N=C(c3ccc(Br)cc3)CC21 (stereo unspecified) | 20µM* | i | 0% | i | 1% | 0%
O=c1c2ccccc2ncn1Cc1cccc2ccccc12 | 11µM* | i | 19% | i | -11% | 5%
COc1ccc(Cl)cc1NC(=O)NCCN1CCCCC1 | . | i | 0% | i | -1% | 0%
COc1ccc(S(=O)(=O)Nc2nnc(CC(C)(C)C)s2)cc1 | 5% | i | 8% | i | 2% | 4%
CCN(CC)c1ccc(C=Nc2ccc(C)cc2)c(O)c1 | 0% | i | -2% | i | 11% | 1%
CCOC(=O)CC[C@H]1CC[C@]2(CCCN(S(=O)(=O)c3ccccc3)C2)O1 | . | . | . | i | . | .
O=C(Nc1ccc2c(c1)OCO2)c1cc(C2CCCCN2C(=O)c2ccc3ccccc3c2)on1 (stereo unspecified) | 20% | i | 4% | 35µM* | . | .
COc1ccc2oc(C(=O)Nc3nc4ccccc4[nH]3)c(C)c2c1 | 3% | i | -11% | i | ? | 3.5µM*
Cc1cc(C)c2c(=O)cc(C(=O)Nc3nc4ccc(F)cc4s3)oc2c1 | 16% | i | . | i | . | .
O=C1COc2ccccc2N1Cc1c(F)cccc1Cl | 11µM* | i | 4% | i | ? | -82%
Cn1ncc(Br)c1C(=O)NC1C2CC3CC(C2)CC1C3 (stereo unspecified) | 19% | i | 13% | i | -7% | 7%
COC(=O)[C@@]1(Cc2ccc(F)cc2)[C@H]2c3cc(C(=O)N(C)C)n(CCc4c[nH]c5ccc(O)cc45)c3C[C@H]2CN1C(=O)c1ccccc1 | 28% | i | -1% | 16µM* | . | .
CN1OC[C@@H]2CN(C(=S)NCCc3ccccc3)[C@H](c3ccccc3Br)C[C@@H]21 | 13µM* | i | 0% | i | . | .
COc1ccc(Oc2nc(-c3cccnc3)nc3ccccc23)cc1 | 2% | i | 2% | i | ? | 1%
CSc1ccc(C2=CC(=O)C[C@H](c3ccc(F)cc3)C2)cc1 | 22µM* | i | 6% | i | ? | 15%
CC(C)c1c(C(=O)N/N=C/c2ccc3c(c2)OCO3)nnn1-c1nonc1N | 11% | i | -6% | i | 2% | -19%
